These results are taken from PubChem BioAssay (NCI).

Among the test systems are SK-MEL-2 melanoma; EKVX NSCLC; SN12C renal; UO-31 renal; TK-10 renal; ACHN renal; CAKI-1 renal; A498 renal; CCRF-CEM leukemia; MOLT-4 leukemia; SR leukemia; RPMI-8226 leukemia; OVCAR-8 ovarian; OVCAR-5 ovarian; OVCAR-4 ovarian; SK-OV-3 ovarian; IGROV1 ovarian; OVCAR-3 ovarian; HS 578T breast; NCI/ADR-RES ovarian.
Assay in all cases: NCI-60 one-dose screen, 48 h (100 = growth as untreated, 0 = no growth, -100 = all killed)
Common to all, as to settings: 10 µM unless noted

This is part of a sample that, as a whole, favours compounds with a hit. Of some 83,000 tested, about 20% had one in any assay.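 Assay: single dose, 48 h. Readout: percent growth (0 = no net growth; negative = cell death). Active: <10.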 A number with no mark means an inactive call. Active and inactive are the calls of the source.

In the case of `Nc1ncnc2c1c(-c1cccc(Cl)c1)nn2CC(=O)N1CCOCC1`, the growth in the test on SK-MEL-2 melanoma is 106%; in the test on EKVX NSCLC it was 104%; in the test with SN12C renal, 100%; in the test with UO-31 renal, 80.7%; in the test on TK-10 renal, 97%; with ACHN renal it was 95.6%. For the same compound, the growth is 91.8% in the test with CAKI-1 renal; 118% in the test on A498 renal; 102% with CCRF-CEM leukemia; 110% in the test on MOLT-4 leukemia; 116% in the test on SR leukemia; 108% with RPMI-8226 leukemia. Moreover, the growth was 102% in the test on OVCAR-8 ovarian; 101% in the test on OVCAR-5 ovarian; 96.6% in the test with OVCAR-4 ovarian; 109% in the test on SK-OV-3 ovarian; 99.2% in the test with IGROV1 ovarian; 106% in the test with OVCAR-3 ovarian. Further, the growth with HS 578T breast and in the test with NCI/ADR-RES ovarian was 103% in each case.
In the case of `CCOC(=O)c1c2c(n3cccc(F)c13)C(=O)c1ncccc1C2=O`, the growth in the test on SK-MEL-2 melanoma was 72.4%; in the test on EKVX NSCLC, 27.7%; in the test with SN12C renal, 25.6%; with UO-31 renal, -28.5% (active); in the test with TK-10 renal, 36.8%; in the test with ACHN renal, 7% (active). The growth with CAKI-1 renal is 14.4%; with A498 renal, 24%; with CCRF-CEM leukemia, 67.3%; with MOLT-4 leukemia it was 69.3%; with SR leukemia, 20.5%; in the test on RPMI-8226 leukemia, 37.5%. Also, the growth with OVCAR-8 ovarian was 19.3%; in the test on OVCAR-5 ovarian, 44.3%; in the test with OVCAR-4 ovarian it was 24.4%; with SK-OV-3 ovarian, -4.82% (active); in the test with IGROV1 ovarian, 34.4%; in the test on OVCAR-3 ovarian it was -11.1% (active). Also, the growth with HS 578T breast is 31.5%; with NCI/ADR-RES ovarian, 18.7%.
As to `CCSc1oc(-c2ccccc2)nc1[P+](c1ccccc1)(c1ccccc1)c1ccccc1`, the growth with SK-MEL-2 melanoma was -9.57% (active); in the test on EKVX NSCLC, 11%; with SN12C renal, 3.37% (active); in the test with UO-31 renal, -31.3% (active); in the test with TK-10 renal it was 24.1%; in the test with ACHN renal, -5.44% (active). For the same compound, the growth in the test with CAKI-1 renal is 1.2% (active); with A498 renal it was -32.8% (active); in the test with CCRF-CEM leukemia, 11.1%; in the test with MOLT-4 leukemia, 1.34% (active); in the test on SR leukemia, 1.17% (active); with RPMI-8226 leukemia, -18.9% (active). The growth is 7.86% (active) with OVCAR-8 ovarian; 27.6% in the test with OVCAR-5 ovarian; 13.1% with OVCAR-4 ovarian; -16.1% (active) in the test with SK-OV-3 ovarian; 5.02% (active) in the test with IGROV1 ovarian; 3.17% (active) in the test on OVCAR-3 ovarian. For the same compound, the growth in the test with HS 578T breast is 18.4%; in the test on NCI/ADR-RES ovarian, 67.4%.
In the case of `Cc1nc2sc(C(=O)Nc3ccc(Br)cc3)c(N)c2cc1C(O)c1ccccc1` (stereo not given), the growth was 81.5% in the test on SK-MEL-2 melanoma; 55.3% in the test on EKVX NSCLC; 68% in the test with SN12C renal; 62.1% in the test with UO-31 renal; 85.4% in the test on TK-10 renal; 72.4% in the test on ACHN renal. Also, the growth in the test on CAKI-1 renal is 65%; with A498 renal, 51.9%; in the test on CCRF-CEM leukemia, 43.4%; in the test on MOLT-4 leukemia, 26.2%; with SR leukemia it was 14.9%; with RPMI-8226 leukemia, 55.4%. Besides, the growth is 75.2% with OVCAR-8 ovarian; 92% in the test on OVCAR-5 ovarian; 59.3% in the test on OVCAR-4 ovarian; 78.3% in the test with SK-OV-3 ovarian; 75.1% in the test with IGROV1 ovarian; 73.9% in the test with OVCAR-3 ovarian. In addition, the figures for the growth with HS 578T breast and in the test with NCI/ADR-RES ovarian were 74.1% and 59.7%, respectively.
For the compound `C=CCOC(=O)Nc1cccn([C@H](Cc2ccccc2)C(=O)NCCC(C)C)c1=O`, the growth in the test with SK-MEL-2 melanoma was 115%; in the test with EKVX NSCLC, 104%; in the test with SN12C renal, 98.7%; in the test on UO-31 renal, 88.7%; in the test on TK-10 renal, 111%; in the test on ACHN renal, 103%. Further, the growth in the test with CAKI-1 renal is 89.8%; in the test with A498 renal it was 114%; in the test on CCRF-CEM leukemia it was 77.1%; in the test with MOLT-4 leukemia it was 93.6%; in the test with SR leukemia, 64.6%; in the test on RPMI-8226 leukemia it was 85.9%. In addition, the growth with OVCAR-8 ovarian was 102%; in the test with OVCAR-5 ovarian, 117%; in the test with OVCAR-4 ovarian it was 92.7%; in the test on SK-OV-3 ovarian, 103%; with IGROV1 ovarian it was 106%; in the test with OVCAR-3 ovarian it was 119%. Further, the growth is 103% with HS 578T breast and 93.1% with NCI/ADR-RES ovarian.
In the case of `COC(=O)/C=C1/SC(=Nc2ccc(C(F)(F)F)cc2)N(CCc2c[nH]c3ccc(O)cc23)C1=O`, the growth in the test with SK-MEL-2 melanoma was -33.5% (active); in the test on EKVX NSCLC, 41.1%; in the test on SN12C renal it was -69% (active); with UO-31 renal, -18.5% (active); in the test with TK-10 renal, 11.7%; in the test on ACHN renal, -46.1% (active). In addition, the growth in the test with CAKI-1 renal is 31.4%; in the test with A498 renal it was -1.57% (active); with CCRF-CEM leukemia, -9.32% (active); in the test on MOLT-4 leukemia, -36.2% (active); with SR leukemia, -35.5% (active); in the test on RPMI-8226 leukemia, -50.3% (active). Further, the growth with OVCAR-8 ovarian was 13.9%; in the test with OVCAR-5 ovarian it was -25.9% (active); in the test on OVCAR-4 ovarian, -45.6% (active); in the test with SK-OV-3 ovarian, -5.47% (active); with IGROV1 ovarian, -54.2% (active); with OVCAR-3 ovarian, -31.1% (active). In addition, the growth with HS 578T breast is 7.87% (active); with NCI/ADR-RES ovarian, 21%.
Turning to `O=C(Nc1nc2cc(C(=O)N3CCN(C(c4ccccc4)c4ccccc4)CC3)ccc2o1)c1ccc(NC2CCCCC2)c([N+](=O)[O-])c1`, the growth was 90.8% with SK-MEL-2 melanoma; 52.5% in the test with EKVX NSCLC; 53.8% with SN12C renal; 66.5% in the test on UO-31 renal; 84.5% in the test with TK-10 renal; 47% in the test with ACHN renal. Besides, the growth is 54.5% in the test with CAKI-1 renal; 76.2% with A498 renal; 28.3% in the test on CCRF-CEM leukemia; 47.9% in the test with MOLT-4 leukemia; 49.1% with SR leukemia; 40.1% with RPMI-8226 leukemia. For the same compound, the growth in the test on OVCAR-8 ovarian is 37.8%; with OVCAR-5 ovarian, 72.5%; with OVCAR-4 ovarian, 38.8%; in the test with SK-OV-3 ovarian, 73.8%; with IGROV1 ovarian it was 51.1%; with OVCAR-3 ovarian it was 52.8%. The growth in the test on HS 578T breast is 76%; with NCI/ADR-RES ovarian it was 35.3%.
